The values that follow come from the supplement of paper PMC10338343.

± gives the standard deviation. Some results are limits rather than exact numbers.
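Note: 1 nM active piRISC with 0.1 nM target library at 33 °C single turnover.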

For the first experiment, the system named is MILI (PIWIL2) piRISC loaded with L1MC piRNA (26 nt). Nature of the experiment: pre-steady-state target cleavage rate (min^-1); guide: L1MC piRNA 5'p-UAACUAAAUACUAUGCAAGCUGUAGG; MIWI and MILI are mouse PIWI proteins and EfPiwi is from a freshwater sponge; tags in brackets are library labels; higher = faster piRNA-guided slicing of the target. To be noted: auxiliary factor: 500 nM mouse GTSF1. The procedure, abridged: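 In this Cleave-'n-Seq assay, uncleaved targets were sequenced and normalised to depth and to weakly complementary targets. They came from a transcribed, DNA-blocked target RNA library […] mixed with 1 nM active affinity-purified piRISC carrying one synthetic guide, with or without 500 nM GTSF1 partner protein, in HEPES–potassium acetate buffer at 33 °C for 0–8 or 0–960 min. After three trials were pooled and k3 was capped at 0.0001 min^-1, the pre-steady-state cleavage rate was obtained from a burst-and-steady-state fit.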
As to UCCUCCUACAGCUUGCAUAGAUUUUUCAAA, the “pre-steady-state target cleavage rate” value was found to be 0.0441 ± 0.013.
Take UCCUGGAUGUCGAUGCAUAGUAUUUAGUGA: the “pre-steady-state target cleavage rate” value was 0.0843 ± 0.016.
For the sequence UCCUGGAUGUCGAUGCAUAGUUUUUAGUAA, the “pre-steady-state target cleavage rate” value is 0.0058 ± 0.0029.
On to UCCUGCUACAGCUUGCAAAGUAUUUUCAAA, for which the “pre-steady-state target cleavage rate” value amounted to 0.0624 ± 0.02.
The same measure, in the same setting: the same measure for UCCUGGAUGUCCUUGCAUACUAUUUUGUUA: 0.00525 ± 0.0044.
UCCUGGAACAGGUUGCAUAGUAUUUACAAA: the “pre-steady-state target cleavage rate” value was 0.0582 ± 0.013.
The same measure, in the same setting: in the case of UCCUGGAUGUCGAAGCUUAGUAUUUAGUUA it was 0.00685 ± 0.0029.
With UCCUGGAUGUCGAAGCAUAGUAUUGUAGUUA, the “pre-steady-state target cleavage rate” value is 0.00801 ± 0.0041.
As for UCCUGGAACAGCUUGCAUAGUUUUUACAAA, the “pre-steady-state target cleavage rate” value is 0.00599 ± 0.0038.
Same read-out and setting: in the case of UCCUCCUACAGCAACCAUAGUAUUUAGAAA it was 0.0741 ± 0.02; in that of UCCUGGAUGUCCUUGCAUACUAUUUACUUA, 0.0119 ± 0.0046.
Regarding UCCUGGAUGUGCUUGCAUAGUAUUAAGAUA, the “pre-steady-state target cleavage rate” value was 0.00523 ± 0.0046.
Consider UCCUGGAUGUCGAACGUAUCUAUUUCAGUUA, for which the “pre-steady-state target cleavage rate” value was < 0.0001.
On to UCCUGGAUGUCGAAGCAUAGUAUUUAGUAA, for which the “pre-steady-state target cleavage rate” value is 0.0199 ± 0.0047.
In the case of UCCUGGAUGUCGAUGCAUAGUAUUGUAGUUA, the “pre-steady-state target cleavage rate” value was found to be 0.0505 ± 0.016.
For UCCUGGAUCAGCUUGCAUAGUAUUAUGUAA, the “pre-steady-state target cleavage rate” value was 0.00562 ± 0.0035.
UCCUGGAUGAGCUUGCAUACUAAUUAGUUA: the “pre-steady-state target cleavage rate” value worked out at 0.0128 ± 0.0042.
Consider UCCUGGAUGUCGUAGCUUAGUAUUUAGUUA, for which the “pre-steady-state target cleavage rate” value came out at 0.0118 ± 0.0046.
For the sequence UCCUGGAUGUCGAACGUUGAGUAUUUAGUUA, the “pre-steady-state target cleavage rate” value was < 0.0001.
For the sequence UCCUCCUACAGCUUGCAUAGAUAUUAGUUA, the “pre-steady-state target cleavage rate” value came to 0.0125 ± 0.0045.
With UCCUGCUACAGCUACCAUAGUAUUUAGUAA, the “pre-steady-state target cleavage rate” value was found to be 0.158 ± 0.029.
The same measure, in the same setting: in the case of UCCUGGUACAGCUUGCAUAGUAAAAACAAA it was 0.0104 ± 0.0051; in that of UCCUGGAUGUGCUUGCAUAGAAUUUAGUAA, 0.00482 ± 0.0043.
The same measure, in the same setting: in the case of UCCUGGAUCAGCUUGCAAUCUAUUUAGUAA it was 0.0108 ± 0.0043; in that of UCCUGGAUCAGCUUGCAUAGUUUUUAGAAA, 0.0202 ± 0.0088; in that of UCCUGGAACAGCAAGCAUAGUAUUUUCAAA, 0.0642 ± 0.018.
Still for that read-out and setting: in the case of UCCUGGAUGUCGAAGCAUAGUAAUUAGUUA it was 0.00988 ± 0.0037; in that of UCCUGGAUGUCCUUGCAUAGUAAAAAGUAA, 0.00651 ± 0.0043; in that of UCCUGGAACAGCUUGGAUAGUAUUUAGAUA, 0.137 ± 0.024.
As to UCCUGGAUGUCCUUGCAUAGUAUUUGUUA, the “pre-steady-state target cleavage rate” value was 0.0123 ± 0.0057.
Same read-out and setting: in the case of UCCUGGUACAGCUUGGUUAGUAUUUAGAAA it was 0.043 ± 0.016; in that of UCCUGGUACAGCUUGCUAAGUAUUUAGAAA, 0.0132 ± 0.0056; in that of UCCUGGAUGUCGAUGCAUAGUAUUUACAAA, 0.0066 ± 0.0042.
The same measure, in the same setting: in the case of UCCUGGAUGUCGAAGCAUAGUAUUAAGUUA it was 0.034 ± 0.0088.
UCCUGGAUGUGCUUCGUUAGUAUUUAGAAA: the “pre-steady-state target cleavage rate” value was < 0.0001.
On the same count and under the same terms, the same measure for UCCUGGAUCAGCAAGCAUAGUAUUUACAAA: 0.108 ± 0.023.

The same experiment, now with this note: auxiliary factor: none (no GTSF1).
Turning to UCCUGGUACAGCUUCGUUAGUAUUUAGAAA, the “pre-steady-state target cleavage rate” value was < 0.0001.
Same read-out and setting: the same measure for UCCUGGAUGUCGAACCAAAGUAAUUAGUUA: < 0.0001.
Same read-out and setting: the same measure for UCCUGGAUGUCGAACCAUACUAUUUAGUUA: < 0.0001.
